Laboratory results taken from PubChem BioAssay.
Where “and” joins values, the source holds several entries; their conditions need not be identical. Identical values can stand only once. Records with an inconclusive call do not appear. For part of these data: Results with a measured potency or affinity are listed apart. Calls of active or inactive are those of the source. Unless noted, no rule for the calls is given here.

Columns and labels:
[1] = target: ATP-dependent translocase ABCB1 (Homo sapiens) (UniProt P08183); assay: MDR1 (ABCB1) efflux transporter inhibition, cell-based (AID 377; in the data active = fluorescence slope change above about 50%); settings: MDR1-expressing cells, fluorescent substrate accumulation slope; stronger effect = higher value; concentration not given here
Sequence of ATP-dependent translocase ABCB1 (Homo sapiens) (P08183 whole entry, looked up): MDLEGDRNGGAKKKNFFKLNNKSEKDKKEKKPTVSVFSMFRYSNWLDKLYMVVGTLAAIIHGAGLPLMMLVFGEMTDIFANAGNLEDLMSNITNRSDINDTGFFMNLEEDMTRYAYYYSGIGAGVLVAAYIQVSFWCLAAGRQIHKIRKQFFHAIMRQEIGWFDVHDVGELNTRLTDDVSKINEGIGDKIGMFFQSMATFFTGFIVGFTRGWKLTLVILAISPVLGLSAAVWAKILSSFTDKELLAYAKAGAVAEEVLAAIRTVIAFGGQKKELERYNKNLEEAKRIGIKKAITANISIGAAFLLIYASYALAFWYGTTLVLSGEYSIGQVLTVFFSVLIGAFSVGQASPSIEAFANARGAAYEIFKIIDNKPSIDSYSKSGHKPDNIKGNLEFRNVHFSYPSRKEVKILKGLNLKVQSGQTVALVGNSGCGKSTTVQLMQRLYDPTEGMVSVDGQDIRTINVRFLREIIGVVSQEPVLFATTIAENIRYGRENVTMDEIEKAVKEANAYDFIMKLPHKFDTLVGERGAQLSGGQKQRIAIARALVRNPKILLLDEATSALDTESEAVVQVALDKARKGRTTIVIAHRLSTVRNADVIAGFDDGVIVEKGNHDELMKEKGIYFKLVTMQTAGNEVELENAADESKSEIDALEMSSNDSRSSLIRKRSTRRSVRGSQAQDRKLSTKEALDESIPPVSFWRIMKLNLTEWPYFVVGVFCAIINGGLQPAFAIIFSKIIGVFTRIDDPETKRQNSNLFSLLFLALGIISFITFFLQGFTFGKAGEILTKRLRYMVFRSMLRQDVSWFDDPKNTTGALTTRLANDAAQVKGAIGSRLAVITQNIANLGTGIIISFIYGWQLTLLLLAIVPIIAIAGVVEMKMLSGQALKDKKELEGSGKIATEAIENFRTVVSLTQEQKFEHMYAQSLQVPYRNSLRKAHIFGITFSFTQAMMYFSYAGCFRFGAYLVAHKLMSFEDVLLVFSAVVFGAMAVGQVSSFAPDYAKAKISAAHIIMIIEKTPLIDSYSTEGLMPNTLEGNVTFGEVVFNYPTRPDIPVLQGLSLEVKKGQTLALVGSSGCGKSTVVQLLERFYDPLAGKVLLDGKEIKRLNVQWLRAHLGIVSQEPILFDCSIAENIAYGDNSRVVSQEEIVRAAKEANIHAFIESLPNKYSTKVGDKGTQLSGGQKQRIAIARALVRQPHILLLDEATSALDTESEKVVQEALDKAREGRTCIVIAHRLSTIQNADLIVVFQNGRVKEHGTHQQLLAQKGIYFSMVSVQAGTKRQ

[2] = polyglutamine-triggered caspase-3 activation inhibitors, cell-based (AID 1583); settings: polyglutamine-induced caspase-3 activation, cell assay; stronger effect = higher value;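 tested at 10 µM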
[3] = suppressors of polyQ aggregation in yeast, 75Q-TubU reporter (AID 1593); settings: Yeast 75Q polyglutamine aggregation reporter
[4] = rescue of polyQ-huntingtin neuronal dysfunction in worms, whole organism, C. elegans mechanosensory neurons, N-terminal huntingtin (AID 1599); settings: touch response, stronger effect = higher value
[5] = inhibitors of mitochondrial cytochrome c release, biochemical, purified mitochondria (AID 1603); settings: stronger effect = lower value;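 also: mouse liver mitochondria challenged with calcium chloride; signal normalized to the plate average as 100%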
[6] = inhibitors of polyQ protein aggregation (AID 1604); settings: polyglutamine-induced protein aggregation inhibition assay; stronger effect = higher value; tested at 2.5 µM
[7] = enhancers of glutamate uptake in motor neurons, MN-1 cell line (AID 1612); settings: MN-1 motor neuron cells, stronger effect = higher value;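 also: tested at 1 µM final; 0% = mean of DMSO vehicle wells on each plate; positive means more glutamate uptake than control and negative means less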
[8] = suppressors of polyglutamine aggregation in yeast, 75Q-TubH (AID 1616); settings: S. cerevisiae 75Q-TubH polyglutamine aggregation suppression; stronger effect = higher value
[9] = circadian clock period modulators, cell-based, LOPAC library, luminescence reporter (AID 2774); settings: circadian reporter cells, at 7 µM, actives lie on both sides;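 also: values are relative to mean of DMSO wells on each plate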
[10] = hESC survival regulators, cell-based (AID 493140); settings: human embryonic stem cell survival screen; stronger effect = higher value;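 also: cells exposed to compounds for four days before counting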
[11] = test system: Hepatitis C virus NS3 helicase; assay: HCV NS3 helicase inhibitors, primary screen, biochemical, fluorescence polarization, LOPAC1280 library (AID 687035; in the data active = inhibition above about 37%); settings: Purified HCV NS3 helicase, Cy5-dT15 ssDNA binding fluorescence polarization; stronger effect = higher value; concentration not given here
[12] = Cy5 fluorescence quenching or enhancement artefacts, artefact control for HCV NS3 helicase inhibitor project, biochemical, LOPAC1280 (AID 687037); settings: Cy5-DNA-NS3h complex fluorescence interference counterscreen
[13] = Cy5 fluorescence interference with SSB-bound oligo, artefact control for HCV NS3 helicase inhibitor project, biochemical, NIH Clinical Collection, E. coli SSB (AID 743268)
[14] = test system: Hepatitis C virus NS3 helicase; assay: HCV NS3 helicase inhibitors, primary screen, biochemical, fluorescence polarization, NIH Clinical Collection (AID 743270); settings: NS3 helicase binding to Cy5-dT15 DNA, stronger effect = higher value, concentration not given here
[15] = target: Single-stranded DNA-binding protein (Escherichia coli (strain K12)) (UniProt P0AGE0); assay: E. coli SSB displacement from DNA, counter-screen for HCV NS3 helicase inhibitor project, biochemical, fluorescence polarization, NIH Clinical Collection (AID 743271; in the data active = inhibition above about 28%); settings: stronger effect = higher value, concentration not given here
[16] = fluorescence interference in NS3h assay format, artefact control for HCV NS3 helicase inhibitor project, biochemical, NIH Clinical Collection (AID 743272); settings: fluorescence interference counterscreen, stronger effect = lower value;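 also: HCV NS3 helicase with a Cy5 labelled single stranded DNA probe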
[17] = test system: Neuropilin-2 / VEGF-C interaction (human); assay: inhibitors of NRP2–VEGF-C binding, biochemical, microplate binding format, z-score (AID 743281); settings: microplate NRP2/VEGF-C binding assay; stronger effect = lower value
[18] = stimulators of nuclear beta-catenin in C2C12, primary screen, imaging, WNT3A-conditioned medium, mouse C2C12, NPC library (AID 1117326; in the data active = nuclear beta-catenin stimulation mostly above about 4.2%, no sharp cut-off; inactive = mostly below about 10%); settings: stronger effect = higher value
[19] = stimulators of insulin release from INS-1E, primary screen, cell-based, 5 mM glucose, NPC library (AID 1117329;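 active = compound raises insulin release from rat beta cells at 5 mM glucose, no numeric limit stated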); settings: rat INS-1E insulin secretion, at 10 µM, stronger effect = higher value
[20] = growth inhibition of GSK3B-pretreated HCT116 cells – cell-based, CellTiter-Glo, 0.2 to 20 µM (AID 1117336;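 active = compounds lowering colon cancer cell viability after pretreatment blocking the GSK3B kinase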); settings: HCT116 viability after GSK3B inhibitor, at 20 µM, stronger effect = higher value
[21] = inhibition of endothelial tube formation, primary screen, imaging, VEGF stimulated, CD31 staining, tube area, NPC library (AID 1117340;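 active = compound that reduces growth-factor-driven endothelial tube area in a mixed cell culture, no cutoff stated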); settings: VEGF-stimulated ADSC/ECFC co-culture, at 10 µM, stronger effect = higher value
[22] = glucagon-like peptide 1 release enhancers, primary assay, NCI-H716 cell line, NPC library (AID 1117341;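 active = compound raises GLP1 secretion from the human gut endocrine cells, with no numeric limit stated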); settings: NCI-H716 cells, at 10 µM, stronger effect = higher value
[23] = HCT116 colon cancer cell growth inhibition, primary screen, CellTiter-Glo luminescence, NPC library (AID 1117342;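 active = compounds that lower survival of HCT116 colon cancer cells in the luminescence readout, no numeric limit stated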); settings: at 20 µM (top of the series)
[24] = CellTiter-Glo luminescent readout of SW480 viability loss, NPC library primary (AID 1117343;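 active = compounds that lower viability of the colon cancer cells in the luminescence readout, with no numeric limit stated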); settings: CellTiter-Glo luminescence; at 20 µM (top of the series)
[25] = decreased DLD-1 cellular survival, CellTiter-Glo luminescent readout, NPC compound collection, primary HTS (AID 1117346;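 active = compounds that lower survival of DLD-1 colon cancer cells in the luminescence readout, no cutoff given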); settings: DLD-1 viability, CellTiter-Glo luminescence; at 20 µM (top of the series)
[26] = target: 6-phosphogluconate dehydrogenase, decarboxylating (Homo sapiens) (UniProt P52209); assay: 6PGD enzyme inhibitors, primary screen, biochemical, human, recombinant enzyme, NADPH absorbance (AID 1159550;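 active = at least 20% inhibition of 6-phosphogluconate dehydrogenase activity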); settings: recombinant 6PGD, NADPH absorbance 341 nm; at 10 µM; stronger effect = higher value
Sequence of 6-phosphogluconate dehydrogenase, decarboxylating (Homo sapiens) (P52209 whole entry, looked up): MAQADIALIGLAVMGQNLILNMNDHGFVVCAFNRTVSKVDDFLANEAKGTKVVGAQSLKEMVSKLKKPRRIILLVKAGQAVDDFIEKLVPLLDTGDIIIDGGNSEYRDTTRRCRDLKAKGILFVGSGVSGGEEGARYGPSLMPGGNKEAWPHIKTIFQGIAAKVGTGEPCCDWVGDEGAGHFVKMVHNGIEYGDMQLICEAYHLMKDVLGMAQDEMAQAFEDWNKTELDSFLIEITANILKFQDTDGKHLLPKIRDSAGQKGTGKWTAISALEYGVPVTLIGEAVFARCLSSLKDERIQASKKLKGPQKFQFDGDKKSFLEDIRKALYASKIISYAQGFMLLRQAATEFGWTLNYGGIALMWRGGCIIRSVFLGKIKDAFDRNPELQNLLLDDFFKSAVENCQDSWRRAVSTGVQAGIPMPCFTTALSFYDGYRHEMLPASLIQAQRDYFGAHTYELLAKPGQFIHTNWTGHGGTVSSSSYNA

[27] = modulation of C. elegans fzo-1 (AID 1259413);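 also: fzo-1 mutant C. elegans worms in liquid wells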; settings: C. elegans fzo-1 modulator screen, mean read-out; stronger effect = higher value
[28] = differential killing of epithelial or mesenchymal cells, primary screen, imaging, PC-3E GFP, TEM4-18 mCherry, co-culture (AID 1345086;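 active = compounds killing one labelled cell type while sparing the other, by normalised counts and ratio limits, not self-fluorescent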;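 as to all read-outs here: cells exposed to compound for 72 h before imaging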;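 as to red/green cell ratio (normalised): normalised mesenchymal count divided by normalised epithelial count so high means epithelial killing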); settings: imaging cell counts, at 1 µM; for red/green cell ratio (normalised): actives lie on both sides, counts scaled to control wells, 1 = unselective
[29] = growth inhibition of DIPG glioma cells, dose response, cell-based, SU-DIPG-XIII, MIPE4.0, CellTiter-Glo, qHTS (AID 1347061; cut-off not given, nearly all actives have AC50 up to about 37 µM;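 also: cells exposed to compound for 48 hours before readout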); settings: SU-DIPG-XIII viability, CellTiter-Glo ATP luminescence
[30] = growth inhibition of DIPG glioma cells, dose response, cell-based, JHH-DIPG-1, MIPE4.0, CellTiter-Glo, qHTS (AID 1347062; cut-off not given, nearly all actives have AC50 up to about 27 µM); settings: JHH-DIPG-1 viability, CellTiter-Glo ATP luminescence
[31] = viability loss in pontine glioma line – cell-based, SU-DIPG-XXV, MIPE5.0, CellTiter-Glo, qHTS, dose response (AID 1347065; cut-off not given, nearly all actives have AC50 up to about 26 µM;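 also: cells exposed to compound for 48 hours before ATP readout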); settings: CellTiter-Glo ATP luminescence
[32] = SU-DIPG-VI glioma cell viability, MIPE4.0 library, CellTiter-Glo luminescence, qHTS (AID 1347066; cut-off not given, nearly all actives have AC50 up to about 30 µM;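 also: cells exposed to compound for 48 hours before readout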); settings: CellTiter-Glo ATP luminescence
[33] = JHH-DIPG-1 glioma cell viability, MIPE5.0 library, CellTiter-Glo luminescence, qHTS (AID 1347067; cut-off not given, nearly all actives have AC50 up to about 26 µM;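 also: cells exposed to compound for 48 hours before readout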); settings: JHH-DIPG-1 glioma viability, CellTiter-Glo ATP luminescence
[34] = inhibitors of Cryptococcus chitosan production, flow cytometry, Cibacron Brilliant Red staining (AID 1347148); settings: Cryptococcus neoformans chitosan, stronger effect = lower value; at 99.1 µM unless noted;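 also: compound exposure lasted three days at 37 degrees C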
[35] = phospholipid biosynthesis inhibitors in animal cells, primary screen, cell-based, LOPAC library, screen 4 (AID 1347384); settings: phospholipid biosynthesis inhibition screen, at 10 µM
[36] = survival rescue of mitochondrial mutant cells in low glucose, primary screen, MELAS cybrids, Rieske KO mouse fibroblasts, CellTiter-Glo (AID 1508586;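 active = mean z-score across replicates of 1.96 or higher in either the MELAS or the Rieske mutant cell line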;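 also: z relative to plate mean and SD of compound and empty wells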)
[37] = target: NAD(+) hydrolase SARM1 (Homo sapiens) (UniProt Q6SZW1); assay: SARM1 TIR NADase inhibitors, cell lysate, NAD-Glo luminescence (AID 1508614;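 active = compound whose remaining NAD level is above about 45 nM, limit read from the data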;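 also: higher remaining NAD means stronger inhibition of SARM1 NADase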); settings: SAM-TIR HEK293T lysate NADase, at 1 µM, stronger effect = higher value
Sequence of NAD(+) hydrolase SARM1 (Homo sapiens) (Q6SZW1 whole entry, looked up, the tested form may be a part): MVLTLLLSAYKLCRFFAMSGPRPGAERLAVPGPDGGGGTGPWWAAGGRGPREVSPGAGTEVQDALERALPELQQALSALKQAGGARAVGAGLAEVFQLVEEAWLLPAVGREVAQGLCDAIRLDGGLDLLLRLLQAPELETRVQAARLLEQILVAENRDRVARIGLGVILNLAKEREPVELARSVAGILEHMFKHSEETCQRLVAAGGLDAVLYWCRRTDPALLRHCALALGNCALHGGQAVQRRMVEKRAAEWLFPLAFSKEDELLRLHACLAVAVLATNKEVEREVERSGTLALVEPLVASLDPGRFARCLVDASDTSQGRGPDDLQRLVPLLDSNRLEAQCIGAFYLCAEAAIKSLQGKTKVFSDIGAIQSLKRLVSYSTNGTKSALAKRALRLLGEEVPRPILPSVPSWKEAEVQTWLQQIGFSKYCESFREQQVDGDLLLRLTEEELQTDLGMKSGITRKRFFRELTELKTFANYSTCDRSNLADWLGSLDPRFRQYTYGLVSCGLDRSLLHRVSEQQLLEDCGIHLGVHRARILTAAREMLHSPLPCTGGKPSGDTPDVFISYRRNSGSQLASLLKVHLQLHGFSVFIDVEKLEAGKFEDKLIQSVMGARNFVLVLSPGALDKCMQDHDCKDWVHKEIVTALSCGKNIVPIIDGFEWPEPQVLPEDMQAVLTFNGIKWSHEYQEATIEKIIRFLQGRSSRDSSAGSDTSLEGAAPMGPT

[38] = target: Mitogen-activated protein kinase 7 (Homo sapiens) (UniProt Q13164); assay: ERK5 transactivation activators in reporter cells, primary screen, cell-based, HTS (AID 1508626;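 active = luciferase signal above three times the same-plate solvent-only control wells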;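 also: luciferase driven by Gal4-ERK5 fusion binding five Gal4 sites before minimal TATA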); settings: HeLa Gal4-ERK5 transactivation, 18 h, at 5 µM, stronger effect = higher value
Sequence of Mitogen-activated protein kinase 7 (Homo sapiens) (Q13164 whole entry, looked up, the tested form may be a part): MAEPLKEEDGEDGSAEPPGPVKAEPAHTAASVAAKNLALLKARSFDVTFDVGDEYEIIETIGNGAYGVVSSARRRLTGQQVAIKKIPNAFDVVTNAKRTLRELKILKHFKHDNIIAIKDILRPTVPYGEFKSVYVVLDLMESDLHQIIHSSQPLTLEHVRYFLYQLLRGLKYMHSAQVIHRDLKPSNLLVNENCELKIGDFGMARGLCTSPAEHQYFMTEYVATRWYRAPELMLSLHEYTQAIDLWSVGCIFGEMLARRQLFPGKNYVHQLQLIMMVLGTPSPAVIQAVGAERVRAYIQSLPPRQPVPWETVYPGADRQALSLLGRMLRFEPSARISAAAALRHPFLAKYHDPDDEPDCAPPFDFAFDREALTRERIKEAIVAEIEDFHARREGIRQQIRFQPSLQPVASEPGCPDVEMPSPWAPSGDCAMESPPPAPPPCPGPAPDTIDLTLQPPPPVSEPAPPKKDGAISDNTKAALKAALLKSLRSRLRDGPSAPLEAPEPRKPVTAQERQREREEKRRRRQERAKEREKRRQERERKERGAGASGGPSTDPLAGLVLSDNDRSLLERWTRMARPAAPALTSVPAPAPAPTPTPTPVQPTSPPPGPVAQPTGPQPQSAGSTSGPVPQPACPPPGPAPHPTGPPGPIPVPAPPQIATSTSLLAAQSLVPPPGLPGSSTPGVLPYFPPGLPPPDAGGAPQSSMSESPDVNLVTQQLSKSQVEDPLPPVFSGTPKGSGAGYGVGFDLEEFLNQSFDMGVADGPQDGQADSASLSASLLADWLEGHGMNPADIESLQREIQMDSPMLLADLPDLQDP

[39] = viability rescue of complex I mutant cybrids, primary screen, cell-based, galactose medium, ATP luminescence (AID 1645843;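 active = z-score of at least 1.8 in each of two replicates, scored against plate mean and spread of sample wells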;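 also: positive z means more ATP and so rescue of galactose-driven cybrid death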); settings: complex I mutant cybrid cells, 72 h, stronger effect = higher value
[40] = test system: F380Y; assay: modulators of BK channel variants, profiling panel, selectivity assay, cell-based, U2OS BacMam, thallium flux, beta subunits (AID 1259406;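 active = thallium flux through the channel raised or lowered by more than 3 SD from vehicle-only wells, actives on both sides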;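 also: initial slope of Thallos dye fluorescence rise after thallium is added; log ratio against the mean of 0.3% DMSO vehicle wells on the same plate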); settings: at 30 µM
[41] = test system: F380Y/beta2Delta; assay: as above; settings: at 30 µM
[42] = target: Calcium-activated potassium channel subunit alpha-1 (Homo sapiens) + Leucine-rich repeat-containing protein 26 (Homo sapiens) (UniProt Q12791+Q2I0M4); assay: as above; settings: F380Y/Slo1WT/gamma1, at 30 µM
Sequence of Calcium-activated potassium channel subunit alpha-1 (Homo sapiens) + Leucine-rich repeat-containing protein 26 (Homo sapiens) (Q2I0M4 whole entry, looked up, one chain of several): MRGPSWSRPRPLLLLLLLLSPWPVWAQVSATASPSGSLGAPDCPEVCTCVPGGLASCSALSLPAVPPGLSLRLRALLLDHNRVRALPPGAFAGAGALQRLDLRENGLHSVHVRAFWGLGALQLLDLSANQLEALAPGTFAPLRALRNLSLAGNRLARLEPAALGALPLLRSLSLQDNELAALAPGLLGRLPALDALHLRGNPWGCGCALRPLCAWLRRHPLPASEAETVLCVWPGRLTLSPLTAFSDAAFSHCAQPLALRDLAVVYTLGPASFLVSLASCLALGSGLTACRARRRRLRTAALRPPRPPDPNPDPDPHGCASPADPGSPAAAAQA

[43] = test system: R275C; assay: as above; settings: at 30 µM
[44] = test system: R275C/beta1; assay: as above; settings: at 30 µM
[45] = test system: R275C/beta2Delta; assay: as above; settings: at 30 µM
[46] = liver-stage malaria parasite growth inhibition, primary screen, cell-based, HepG2, luciferase luminescence, HepG2 viability (AID 624349; in the data active = parasite load remaining mostly below about 12%, no sharp cut-off; inactive = mostly above about 10%;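 also: 100% = mean of DMSO negative control wells on the same plate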); settings: P. berghei liver stage in HepG2, luciferase luminescence, concentration not given here; parasite load remaining: stronger effect = lower value; viability: measured here: HepG2 viability without parasites
[47] = test system: Aerobactin synthetase IucA (Klebsiella pneumoniae); assay: IucA aerobactin synthetase inhibitors, biochemical, Tocris library, absorbance (AID 1345561); settings: purified IucA enzyme assay, absorbance (OD) read-out; stronger effect = lower value;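 tested at 8 µM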;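 also: 100% = enzyme without compound and 0% = no enzyme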
[48] = measured here: epithelial PC-3E GFP cell survival
[49] = measured here: mesenchymal TEM4-18 mCherry cell survival
[50] = MELAS cybrid survival, CellTiter-Glo 48 h, stronger effect = higher value
[51] = Rieske KO mouse fibroblast survival, CellTiter-Glo 72 h

CN1CCN(CCCN2c3ccccc3Sc3ccc(C(F)(F)F)cc32)CC1
1: normalised cell number [28, 48]
0.2%: nuclear beta-catenin stimulation ([18]; stimulation, at 2 µM)
65.5%: inhibition of aggregation [6]
-0.246 and 0.0911 and -0.232: z-score [36, 51]
0.91: normalised cell number [28, 49]
2.01: cytochrome c release ratio [5]
0: rescue above control [4]
inactive: period change [9] 0.025 h | survival [10] 1.83 | inhibition [11] -6% | fluorescence ratio (interference) [12] 0.9 | fluorescence ratio [13] 0.87 | inhibition [14] -1.19% | inhibition [15] 1.44% | fluorescence ratio [16] 0.85 | z-score [17] 0.311 | nuclear beta-catenin stimulation ([18]; at 10 µM) 32.2% | insulin secretion stimulation [19] 6.1% | inhibition [26] 8.36% | mean signal [27] 265 | red/green cell ratio (normalised) [28] 0.91 | outcome [30] | outcome [32] | fold fluorescence [34] 10.1 [at 122.7 µM] | outcome [35] | z-score [36, 50] -0.198 and -1.6 and 0.134 | remaining NAD [37] 10 nM | luciferase signal [38] 52 AU | z-score [39] -1.38 and -1.44 and -1.35 | log fold change Tl+ flux [40] 0.0849 | log fold change Tl+ flux [42] 0.0472 | log fold change Tl+ flux [45] -0.0448
1.63: aggregation suppression score [8]
active: fluorescence slope change [1] 134% | viability decrease [20] 110% | tube area decrease [21] 106% | GLP1 secretion stimulation [22] 28.8% | inhibition of viability [23] 112% | viability decrease (inhibition) [24] 132% | viability decrease (inhibition) [25] 99.8% | AC50 [29] 18.7 µM | AC50 [31] 18.6 µM | AC50 [33] 23.5 µM | log fold change Tl+ flux [41] 0.0861 | log fold change Tl+ flux [43] -0.157 | log fold change Tl+ flux [44] 0.287
1.12: score [3]
-8.73%: inhibition [2]
16.2%: glutamate uptake change [7]

CCOC(=O)C1=C(COCCN)NC(C)=C(C(=O)OC)C1c1ccccc1Cl (configuration not stated)
inactive: parasite load remaining [46] 22.9% and 39.3% and 49.9% | z-score [17] -0.363 | insulin secretion stimulation [19] 11.6% | GLP1 secretion stimulation [22] 0.5% | inhibition [26] 3.33% | mean signal [27] 214 | red/green cell ratio (normalised) [28] 0.9 | remaining activity [47] 107% | z-score [36, 50] -0.269 and 0.142 and -0.356 | remaining NAD [37] 10 nM | luciferase signal [38] 104 AU | z-score [39] -0.815 and -0.625 and 0.7
1.26: normalised cell number [28, 48]
107% and 67.5% and 111%: viability [46]
0.139 and -0.0453 and -0.413: z-score [36, 51]
10%: nuclear beta-catenin stimulation ([18]; stimulation, at 2 µM)
active: nuclear beta-catenin stimulation ([18]; at 10 µM) 87.9% | viability decrease [20] 99.2% | tube area decrease [21] 87.8% | inhibition of viability [23] 99.3% | viability decrease (inhibition) [24] 102% | viability decrease (inhibition) [25] 92%
1.13: normalised cell number [28, 49]
